Data from PubChem BioAssay AID2763 (National Center for Advancing Translational Sciences (NCATS), 2010).
Results filed as inconclusive are left out. The source made the active and inactive calls. Calls come from the whole dose curve; as a rule, active = well fitted inhibition curve with a large enough effect; inconclusive = small, poorly fitted or top-dose-only effect, or effect the other way; inactive = no such curve, though single readings can be large or run the other way.

Assay: Concentration response confirmation VP16 counterscreen for inhibitors of ROR gamma transcriptional activity; note: nearly all actives have a fitted effect of over 70% in size
Conditions: Drosophila S2 Gal4-VP16 UAS-luciferase, luminescence, 20 h; series mostly up to 46.1 µM; activity change, negative = inhibition: at the top concentration
Method in brief: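 Drosophila Schneider cells stably carrying Gal4-VP16 under metallothionein promoter plus UAS-Photinus luciferase. Compound preincubated 1 hr, then 700 uM copper sulfate induction for 20 hr at ambient temperature; luminescence read.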
% is set by controls: 0 for no effect and ±100 for the full control effect; potency is the fitted concentration of half-maximal effect.

| Structure (SMILES) | Potency | activity change, negative = inhibition |
| --- | --- | --- |
| CN(Cc1nc2ccccc2c(=O)[nH]1)Cc1nc2ccsc2c(=O)[nH]1 | 4.99 µM (active) | – |
| COc1ccc(/C=C/C(=O)NC(=S)NCC2CCCO2)cc1 (stereo unspecified) | 14.1 µM (active) | – |
| S=c1[nH]c(-c2ccc(Br)cc2)cn1CCc1ccccc1 | 14.1 µM (active) | – |
| CCOc1ccc2nc(NC(=O)c3cnccn3)sc2c1 | 9.96 µM (active) | – |
| O=C(CCCN1C(=O)/C(=C/c2ccccc2Cl)SC1=S)NNC(=O)c1ccc(Cl)cc1Cl | 4.45 µM (active) | – |
| COc1ccc2[nH]c(C)c(CCN(Cc3cccs3)C(=S)Nc3ccccc3OC)c2c1 | – | 37.2% (inactive) |
| S=c1[nH]nc(-c2ccc(Cl)cc2Cl)n1-c1ccc2c(c1)OCCO2 | – | 0.595% (inactive) |
| CNC(=O)NC(=O)CSc1nc2cc(C(=O)OC)ccc2c(=O)n1-c1ccccc1 | 25 µM (active) | – |
| CCN1CCCc2cc(CN(CCN3CCOCC3)C(=S)Nc3ccccc3C)ccc21 | 15.8 µM (active) | – |
| COc1ccc(C(=O)Nc2nc3cc4c(cc3s2)OCCO4)c(OC)c1 | 0.223 µM (active) | – |
| O=C(CN1CCCCCC1)Nc1ccc(S(=O)(=O)N2CCOCC2)cc1 | – | -10.3% (inactive) |
| COc1ccc(-c2cc(-c3ccccc3)n[nH]2)c(O)c1 | 19.9 µM (active) | – |
| COc1ccc(-c2nc(CS(=O)(=O)CC(=O)NCCc3ccc(C)cc3)c(C)o2)cc1 | – | -7.61% (inactive) |
| NC(=O)/C=C/C(=O)Nc1ccc(Cl)cc1 | 8.88 µM (active) | – |
| CCOC(=O)C(C(=O)OCC)C(C(=O)OCC)N1CCOCC1 (stereo unspecified) | 3.53 µM (active) | – |
| Cc1ccc(-n2[nH]c3c4c(ccc3c2=O)C(=O)c2ccccc2C4=O)cc1 | – | 3.45% (inactive) |
| COc1ccc(-c2cc(C(=O)NNC3=NCCC3)c3c(C)nn(-c4ccccc4)c3n2)cc1 | 2.5 µM (active) | – |
| CCOc1ncccc1C(=O)OCC(=O)Nc1ccc(-c2nc3ccc(C)cc3s2)cc1 | 3.53 µM (active) | – |

| Structure (SMILES) | Potency | activity change, negative = inhibition |
| --- | --- | --- |
| COc1ccc(OC)c(/C=C2\SC(=S)N(C(C(=O)O)c3ccccc3)C2=O)c1 (stereo unspecified) | – | -2.55% (inactive) |
| Cc1ccc(S(=O)(=O)NCc2ccncc2)cc1 | 12.5 µM (active) | – |
| COc1ccc(-n2ncc(Cl)c(Cl)c2=O)cc1 | 19.9 µM (active) | – |
| Cc1cc(C)nc(-n2nc(C)cc2NC(=O)CNC(C)c2ccccc2)n1 (stereo unspecified) | 19.9 µM (active) | – |
| COc1ccc2nc(NC(=O)c3sc4nc(C)cc(C)c4c3N)sc2c1 | 0.0791 µM (active) | – |
| Cc1ccc(Oc2nc(-c3ccccn3)nc3ccccc23)cc1 | 3.53 µM (active) | – |
| CCOC(=O)Cc1nnc(Nc2ccc(C(=O)NC)cc2)c2ccccc12 | – | -10.9% (inactive) |
| C=CCNc1nc(Nc2ccc([N+](=O)[O-])cc2)nc(N2CCCC2)n1 | 19.9 µM (active) | – |
| COCC1CCCCN1C(=O)c1cc(COc2ccc3ncccc3c2)on1 (stereo unspecified) | 7.05 µM (active) | – |
| O=C(CSCCO)Nc1ccc(C2CCCCC2)cc1 | 9.96 µM (active) | – |
| CC(=O)c1cnc2nc(C(F)(F)F)nn2c1C | – | 1.06% (inactive) |
| Cc1oc(-c2ccccc2Cl)nc1CSCC(=O)O | 7.91 µM (active) | – |
| Cc1ccc2nc(-c3ccc(NC(=O)COC(=O)c4ccc(=O)[nH]c4)cc3)sc2c1 | 12.5 µM (active) | – |
| O=c1c2cc(Br)ccc2[nH]c(=S)n1Cc1cccnc1 | 11.2 µM (active) | – |
| Cn1nccc1C(=O)NC1CCCc2c1cnn2-c1ccc(F)cc1F (stereo unspecified) | 1.58 µM (active) | – |
| COc1ccc(-c2cc(C(F)(F)F)nc(S(=O)(=O)CCCC(=O)Nc3cccnc3Cl)n2)cc1OC | 9.96 µM (active) | – |
| S=c1[nH]nc(-c2cc(-c3ccccn3)nc3ccccc23)o1 | – | 20.8% (inactive) |
| COc1cccc(CNS(=O)(=O)c2ccc3c(c2)CCN3C(=O)C2CC2)c1 | – | -7.99% (inactive) |
